Results filed as inconclusive are left out. More than one record can exist for a structure, and the calls need not agree. Calls of active or inactive are those of the source. How the source made its calls: active means hit-call score of the fitted dose curve at least 0.9, where 1 is the maximum; inconclusive means response in the unintended direction; inactive means score below 0.9.
Each molecule was assayed against Bile acid receptor (Homo sapiens) (UniProt Q96RI1) (assay: OT_FXR_FXRSRC1_0480: Odyssey Thera (OT) 8-hour HEK293T Protein-Complementation Assay for Farnesoid X receptor/SRC-1 Co-activator (AID 2283383)).
Sequence of Bile acid receptor (Homo sapiens) (Q96RI1 whole entry, looked up): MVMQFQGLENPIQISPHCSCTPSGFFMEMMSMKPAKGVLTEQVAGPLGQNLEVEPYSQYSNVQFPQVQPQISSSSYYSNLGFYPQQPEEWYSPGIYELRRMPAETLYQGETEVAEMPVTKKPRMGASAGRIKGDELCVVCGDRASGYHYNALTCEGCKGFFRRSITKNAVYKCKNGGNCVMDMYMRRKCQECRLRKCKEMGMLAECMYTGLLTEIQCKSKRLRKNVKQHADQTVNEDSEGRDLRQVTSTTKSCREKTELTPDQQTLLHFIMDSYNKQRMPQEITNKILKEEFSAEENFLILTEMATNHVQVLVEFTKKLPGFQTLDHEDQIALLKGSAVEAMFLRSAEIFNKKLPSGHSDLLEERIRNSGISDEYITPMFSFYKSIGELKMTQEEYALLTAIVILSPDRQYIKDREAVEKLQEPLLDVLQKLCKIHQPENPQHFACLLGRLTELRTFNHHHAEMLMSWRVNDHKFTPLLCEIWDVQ
Outline: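 Readings were taken 8 h after dosing HEK293T cells in a split-reporter complementation format pairing FXR with SRC-1. Increased fluorescence relative to DMSO-treated wells defined activity.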
With `O=C(CCCN1CCC(O)(c2ccc(Cl)cc2)CC1)c1ccc(F)cc1` the outcome was “inactive”.
In the case of `Cc1cc(C(C)(C)C)c(O)c(C(C)(C)C)c1`, the AC50 is reported as 11.3 µM (active).
In the case of `CC(C)[C@@H]1CC[C@@H](C)C[C@H]1O`, the outcome is reported as “inactive”.
In the case of `O=S(=O)(O)c1ccccc1`, the outcome is reported as “inactive”.
`Cc1[nH]nc2c1N=C(c1ccccc1Cl)c1cc([N+](=O)[O-])ccc1N2` was tested, and the AC50 was 1.06 µM (active).

The molecules below were run against Bile acid receptor (Homo sapiens) (UniProt Q96RI1) (assay: OT_FXR_FXRSRC1_1440: Odyssey Thera (OT) 24-hour HEK293T Protein-Complementation Assay for Farnesoid X receptor/SRC-1 Co-activator (AID 2283384)).
Outline: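 Single endpoint, analysed for increased fluorescence against DMSO controls. HEK293T cells carrying FXR and SRC-1 linked to complementary reporter halves were exposed to chemicals for 24 h before reading.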
With `O=C(CCCN1CCC(O)(c2ccc(Cl)cc2)CC1)c1ccc(F)cc1` the outcome was “inactive”.
`Cc1cc(C(C)(C)C)c(O)c(C(C)(C)C)c1` was tested, and the AC50 was 11.4 µM (active).
In the case of `OCC(CO)(CBr)CBr`, the outcome is reported as “inactive”.
With `O=S(=O)(O)c1ccccc1` the outcome was “inactive”.
With `Cc1[nH]nc2c1N=C(c1ccccc1Cl)c1cc([N+](=O)[O-])ccc1N2` the AC50 was 0.279 µM (active).
In the case of `CCCCC=O`, the outcome is reported as “inactive”.

The molecules below were run against Retinoic acid receptor RXR-alpha (Homo sapiens) (UniProt P19793) (assay: OT_NURR1_NURR1RXRa_0480: Odyssey Thera (OT) 8-hour HEK293T Protein Complementation Assay for Nurr1/retinoid X receptor (RXR) (AID 2283385)).
Sequence of Retinoic acid receptor RXR-alpha (Homo sapiens) (P19793 whole entry, looked up, the tested form may be a part): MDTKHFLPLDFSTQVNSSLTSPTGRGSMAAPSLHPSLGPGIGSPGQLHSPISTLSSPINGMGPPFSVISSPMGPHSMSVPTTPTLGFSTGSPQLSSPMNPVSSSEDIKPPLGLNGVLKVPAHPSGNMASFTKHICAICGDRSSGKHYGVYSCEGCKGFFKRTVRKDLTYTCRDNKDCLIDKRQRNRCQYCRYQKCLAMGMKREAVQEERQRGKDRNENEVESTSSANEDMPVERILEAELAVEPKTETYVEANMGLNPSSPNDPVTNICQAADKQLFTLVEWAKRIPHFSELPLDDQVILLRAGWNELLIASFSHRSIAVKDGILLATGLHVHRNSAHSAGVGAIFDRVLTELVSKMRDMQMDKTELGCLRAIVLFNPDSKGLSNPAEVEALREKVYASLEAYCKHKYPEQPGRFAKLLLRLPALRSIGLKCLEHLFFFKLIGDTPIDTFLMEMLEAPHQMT
Outline: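 Gain in fluorescent complementation signal over DMSO, measured 8 hours after chemical dosing of human kidney HEK293T cells, indicated enhanced Nurr1–RXRα association.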
`CCCCCCCCCCCCCCC` was tested, and the outcome was “inactive”.
With `O=C(CCCN1CCC(O)(c2ccc(Cl)cc2)CC1)c1ccc(F)cc1` the outcome was “inactive”.
In the case of `CS(=O)(=O)c1ccc([C@@H](CC2CCCC2)C(=O)Nc2cnccn2)cc1Cl`, the outcome is reported as “inactive”.
In the case of `CCCCCCCCCCCC(=O)O`, the outcome is reported as “inactive”.
`Cc1cc(C(C)(C)C)c(O)c(C(C)(C)C)c1` was tested, and the AC50 was 74.6 µM (active).
`Cc1ccc(C)c(S(=O)(=O)O)c1` was tested, and the outcome was “inactive”.
`CCC(C)c1ccccc1O` (stereo not drawn) was tested, and the outcome was “inactive”.
For `C[C@]12CC[C@@H]3c4ccc(O)cc4CC[C@H]3[C@@H]1C[C@@H](O)[C@@H]2O`, the outcome was “inactive”.
`CCCCCCCCCCCC` was tested, and the AC50 was 39.2 µM (active).
`OCC(CO)(CBr)CBr` was tested, and the outcome was “inactive”.
`c1cnc2c(c1)ccc1cccnc12` was tested, and the outcome was “inactive”.
For `NS(=O)(=O)O`, the outcome was “inactive”.
`O=C1NS(=O)(=O)c2ccccc21` was tested, and the outcome was “inactive”.
`O=S(=O)(O)c1ccccc1` was tested, and the outcome was “inactive”.
`CCCCC=O` was tested, and the outcome was “inactive”.

The molecules below were run against Retinoic acid receptor RXR-alpha (Homo sapiens) (UniProt P19793) (assay: OT_NURR1_NURR1RXRa_1440: Odyssey Thera (OT) 24-hour HEK293T Protein Complementation Assay for Nurr1/retinoid X receptor (RXR) (AID 2283386)).
Outline: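 Cell-based binding reporter: HEK293T cells, 24 h exposure, fluorescence-detected fragment complementation, DMSO as baseline.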
For `CCCCCCCCCCCCCCC`, the outcome was “inactive”.
In the case of `O=C(CCCN1CCC(O)(c2ccc(Cl)cc2)CC1)c1ccc(F)cc1`, the AC50 is reported as 80.3 µM (active) and the outcome is reported as “inactive”.
In the case of `CCCCCCCCCCCC(=O)O`, the outcome is reported as “inactive”.
`Cc1cc(C(C)(C)C)c(O)c(C(C)(C)C)c1` was tested, and the AC50 was 77.3 µM (active).
With `CCC(C)c1ccccc1O` (stereo not drawn) the outcome was “inactive”.
For `C[C@]12CC[C@@H]3c4ccc(O)cc4CC[C@H]3[C@@H]1C[C@@H](O)[C@@H]2O`, the outcome was “inactive”.
In the case of `CCCCCCCCCCCC`, the outcome is reported as “inactive”.
`c1cnc2c(c1)ccc1cccnc12` was tested, and the AC50 was 0.727 µM (active).
With `NS(=O)(=O)O` the outcome was “inactive”.
With `O=C1NS(=O)(=O)c2ccccc21` the outcome was “inactive”.
`CCCCC(CC)C(=O)O` (stereo not drawn) was tested, and the outcome was “inactive”.
`CC(C)[C@@H]1CC[C@@H](C)C[C@H]1O` was tested, and the outcome was “inactive”.
In the case of `O=S(=O)(O)c1ccccc1`, the outcome is reported as “inactive”.
`CCCCC=O` was tested, and the outcome was “inactive”.
With `Cc1ccc(S(=O)(=O)O)cc1` the outcome was “inactive”.
For `NCCN`, the outcome was “inactive”.
